# From PubChem BioAssay (NCATS)
# Results filed as inconclusive are left out. Calls of active or inactive are those of the source. Unless noted, calls follow the shape of the dose curve; as a rule, active = well fitted curve in the direction sought with a large enough effect; inconclusive = small, poorly fitted or top-dose-only effect, or another doubt; inactive = no such curve, though single readings can be large; an effect the other way counts as inactive or inconclusive.
# Tests used:
# [1] = Primary qHTS for inhibitors of nuclear receptor binding SET domain protein 2 (NSD2) in an RCH-ACV wild type WT cells (2C) (AID 1645877); also: nearly all actives have a fitted effect of over 70% in size; also: potency is read from the fitted curve at half-maximal effect
# [2] = Primary qHTS for inhibitors of nuclear receptor binding SET domain protein 2 (NSD2) in an isogenic RCH-ACV NSD2 p.E1099K mutant (9B) (AID 1645876); also: nearly all actives have a fitted effect of over 70% in size; also: potency is read from the fitted curve at half-maximal effect
# [3] = target: Catechol O-methyltransferase (Homo sapiens) (UniProt P21964); assay: Confirmatory Screen for Target Class Profiling of Small Molecule Inhibitors of Methyltransferases (AID 1745852; calls by dose curve; as to activity change, negative = inhibition: % is scaled to controls: 0 for no effect and ±100 for the full control effect); conditions: MTase-Glo luminescence, SAH detection, recombinant enzyme; measured here: COMT max response; stronger effect = lower value
# Chain of Catechol O-methyltransferase (Homo sapiens) (P21964 whole entry, looked up): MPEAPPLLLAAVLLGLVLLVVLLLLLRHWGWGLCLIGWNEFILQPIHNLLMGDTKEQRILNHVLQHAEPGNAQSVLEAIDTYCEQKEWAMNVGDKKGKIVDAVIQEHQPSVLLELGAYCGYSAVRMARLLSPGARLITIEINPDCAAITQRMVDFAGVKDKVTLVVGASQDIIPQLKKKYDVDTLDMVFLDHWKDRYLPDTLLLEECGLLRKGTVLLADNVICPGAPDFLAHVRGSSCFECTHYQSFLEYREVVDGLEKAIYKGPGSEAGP
# [4] = target: Guanidinoacetate N-methyltransferase (Homo sapiens) (UniProt Q14353); assay: as above; conditions: MTase-Glo luminescence, SAH detection, recombinant enzyme; at 57.3 µM (top of the series)
# [5] = target: Nicotinamide N-methyltransferase (Homo sapiens) (UniProt P40261); assay: as above; conditions: MTase-Glo luminescence, SAH detection, recombinant enzyme; measured here: NNMT max response; stronger effect = lower value
# Chain of Nicotinamide N-methyltransferase (Homo sapiens) (P40261 whole entry, looked up): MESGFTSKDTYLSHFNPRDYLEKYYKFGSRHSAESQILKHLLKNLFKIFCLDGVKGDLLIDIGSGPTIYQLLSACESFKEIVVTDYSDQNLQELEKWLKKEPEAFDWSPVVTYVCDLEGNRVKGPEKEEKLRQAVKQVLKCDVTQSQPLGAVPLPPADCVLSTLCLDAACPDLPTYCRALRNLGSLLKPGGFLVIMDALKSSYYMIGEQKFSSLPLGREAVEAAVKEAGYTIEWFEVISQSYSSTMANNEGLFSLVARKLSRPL
# [6] = target: Phenylethanolamine N-methyltransferase (Homo sapiens) (UniProt P11086); assay: as above; conditions: MTase-Glo luminescence, SAH detection, recombinant enzyme; measured here: PNMT max response; stronger effect = lower value
# Chain of Phenylethanolamine N-methyltransferase (Homo sapiens) (P11086 whole entry, looked up): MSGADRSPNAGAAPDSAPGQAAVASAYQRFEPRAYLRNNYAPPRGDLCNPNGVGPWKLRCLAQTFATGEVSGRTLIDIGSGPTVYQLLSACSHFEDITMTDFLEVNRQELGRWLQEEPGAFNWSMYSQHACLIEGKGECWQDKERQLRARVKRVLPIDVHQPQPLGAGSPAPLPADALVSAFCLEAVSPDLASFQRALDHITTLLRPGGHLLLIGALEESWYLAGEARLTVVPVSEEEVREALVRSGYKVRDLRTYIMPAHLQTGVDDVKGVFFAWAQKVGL
# [7] = target: Rap guanine nucleotide exchange factor 3 (Homo sapiens) (UniProt O95398); assay: Confirmatory qHTS for antagonist of cAMP-regulated guanine nucleotide exchange factor 3 (EPAC1) (AID 1645880); also: potency is read from the fitted curve at half-maximal effect; nearly all actives have a fitted effect of over 55% in size
# Chain of Rap guanine nucleotide exchange factor 3 (Homo sapiens) (O95398 whole entry, looked up): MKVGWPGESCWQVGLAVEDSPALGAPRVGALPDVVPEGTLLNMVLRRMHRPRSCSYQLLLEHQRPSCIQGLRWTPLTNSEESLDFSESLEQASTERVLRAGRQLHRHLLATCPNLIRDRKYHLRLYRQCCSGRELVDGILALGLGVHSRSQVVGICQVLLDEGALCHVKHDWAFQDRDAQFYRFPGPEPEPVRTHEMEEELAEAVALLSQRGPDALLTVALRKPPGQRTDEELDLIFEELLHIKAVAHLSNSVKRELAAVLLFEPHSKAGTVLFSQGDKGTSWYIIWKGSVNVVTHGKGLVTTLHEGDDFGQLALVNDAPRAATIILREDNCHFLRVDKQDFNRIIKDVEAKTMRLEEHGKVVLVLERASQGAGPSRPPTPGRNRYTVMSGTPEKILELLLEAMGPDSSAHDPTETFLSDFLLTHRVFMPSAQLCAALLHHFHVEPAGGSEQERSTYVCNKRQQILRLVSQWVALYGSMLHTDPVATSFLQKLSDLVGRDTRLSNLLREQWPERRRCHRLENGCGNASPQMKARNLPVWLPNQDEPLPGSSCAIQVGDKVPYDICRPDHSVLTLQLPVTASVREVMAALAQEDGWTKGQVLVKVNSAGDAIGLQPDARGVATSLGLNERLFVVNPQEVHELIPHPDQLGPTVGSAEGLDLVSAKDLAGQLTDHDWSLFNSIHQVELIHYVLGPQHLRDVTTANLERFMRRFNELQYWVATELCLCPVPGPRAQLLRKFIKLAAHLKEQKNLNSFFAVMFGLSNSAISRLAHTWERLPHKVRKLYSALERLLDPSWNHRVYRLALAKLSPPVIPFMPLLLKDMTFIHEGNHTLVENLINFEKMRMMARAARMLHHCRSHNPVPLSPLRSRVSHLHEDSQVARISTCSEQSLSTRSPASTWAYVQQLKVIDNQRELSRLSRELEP
# Procedure, shortened: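 Released BODIPY-GDP fluoresces less than Rap1-bound BODIPY-GDP; the signal is followed at 480/540 nm at 5-min intervals over 30 min, after 5 min at room temperature. Reactions contain 100 nM EPAC1, 250 nM RAP1B-BODIPY-GDP and 50 uM GDP; results are normalized to ATA and DMSO.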
# [8] = target: Rap guanine nucleotide exchange factor 3 (Homo sapiens) (UniProt O95398); assay: Confirmatory qHTS for agonist of cAMP-regulated guanine nucleotide exchange factor 3 (EPAC1) (AID 1645881);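 also: EPAC1 catalysed release of BODIPY-GDP from Rap1B seen as fluorescence loss; 100% = effect of cAMP agonist control; nearly all actives have a fitted effect of over 75% in size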
# [9] = target: Rap guanine nucleotide exchange factor 4 (Homo sapiens) (UniProt Q8WZA2); assay: Confirmatory qHTS for agonist of cAMP-regulated guanine nucleotide exchange factor 4 (EPAC2) (AID 1645884);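 also: nucleotide exchange releases bodipy-GDP from Rap1 and this lowers its fluorescence; % is scaled to controls: 0 for no effect and ±100 for the full control effect; nearly all actives have a fitted effect of over 65% in size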
# Chain of Rap guanine nucleotide exchange factor 4 (Homo sapiens) (Q8WZA2 whole entry, looked up): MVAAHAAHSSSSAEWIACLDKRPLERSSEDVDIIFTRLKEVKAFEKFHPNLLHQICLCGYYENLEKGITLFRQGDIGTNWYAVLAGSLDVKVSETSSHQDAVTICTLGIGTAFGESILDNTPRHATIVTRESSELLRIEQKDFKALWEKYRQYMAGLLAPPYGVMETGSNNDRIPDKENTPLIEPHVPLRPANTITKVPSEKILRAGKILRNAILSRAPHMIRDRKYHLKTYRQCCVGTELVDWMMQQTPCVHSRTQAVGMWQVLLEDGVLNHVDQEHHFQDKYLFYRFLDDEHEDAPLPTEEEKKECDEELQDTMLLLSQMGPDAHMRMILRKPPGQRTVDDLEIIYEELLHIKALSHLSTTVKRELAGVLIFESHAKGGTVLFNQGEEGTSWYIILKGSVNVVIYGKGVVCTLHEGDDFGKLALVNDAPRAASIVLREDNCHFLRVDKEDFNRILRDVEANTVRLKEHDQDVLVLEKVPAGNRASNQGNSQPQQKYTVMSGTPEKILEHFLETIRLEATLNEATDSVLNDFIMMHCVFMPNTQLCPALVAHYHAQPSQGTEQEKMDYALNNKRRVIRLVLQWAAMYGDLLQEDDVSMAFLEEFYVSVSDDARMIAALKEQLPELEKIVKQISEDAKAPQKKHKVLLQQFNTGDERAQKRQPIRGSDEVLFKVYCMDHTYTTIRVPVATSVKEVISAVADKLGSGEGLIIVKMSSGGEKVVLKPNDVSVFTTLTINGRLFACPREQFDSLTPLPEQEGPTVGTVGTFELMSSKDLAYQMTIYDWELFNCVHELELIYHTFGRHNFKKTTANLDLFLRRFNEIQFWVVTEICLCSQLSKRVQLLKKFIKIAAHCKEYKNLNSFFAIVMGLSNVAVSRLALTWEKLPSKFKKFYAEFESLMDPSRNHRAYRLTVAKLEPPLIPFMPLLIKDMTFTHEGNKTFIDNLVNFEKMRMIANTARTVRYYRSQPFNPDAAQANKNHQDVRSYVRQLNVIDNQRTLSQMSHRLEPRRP
# [10] = target: Rap guanine nucleotide exchange factor 4 (Homo sapiens) (UniProt Q8WZA2); assay: Confirmatory qHTS for antagonist of cAMP-regulated guanine nucleotide exchange factor 4 (EPAC2) (AID 1645885); also: potency is read from the fitted curve at half-maximal effect; nearly all actives have a fitted effect of over 25% in size
smiles,measurement,setting,value
CCCCCC(=O)O[C@]1(C(C)=O)CC[C@H]2[C@@H]3CCC4=CC(=O)CC[C@]4(C)[C@H]3CC[C@@]21C,Potency,[1],10.6 µM (active)
CCN(CC)CC(=O)OCC(=O)[C@@]1(O)CC[C@H]2[C@@H]3CCC4=CC(=O)CC[C@]4(C)[C@H]3[C@@H](O)C[C@@]21C,Potency,[1],0.0944 µM (active)
O=C1NC2CCCCN2C12CCN(CCCN1c3ccccc3CCc3ccc(Cl)cc31)CC2 (stereo not drawn),Potency,[2],18.3 µM (active)
same,Potency,[1],21.1 µM (active)
same,activity,[3],-2.76%
same,"activity change, negative = inhibition",[4],1.64%
same,activity,[5],-29.7%
same,activity,[6],-1.01%
CCC(=O)O[C@H]1[C@H](O[C@@H]2[C@@H](C)[C@H](O[C@H]3C[C@@](C)(OC)[C@@H](O)[C@H](C)O3)[C@@H](C)C(=O)O[C@H](CC)[C@@](C)(O)[C@H](O)[C@@H](C)C(=O)[C@H](C)C[C@@]2(C)O)O[C@H](C)C[C@@H]1N(C)C,Potency,[2],inactive
same,Potency,[1],inactive
same,Potency,[7],12.5 µM (active)
same,Potency,[8],inactive
same,Potency,[9],inactive
same,Potency,[10],17.5 µM (active)
CN(C)c1cc2c(Nc3ccc4c(cnn4Cc4ccccc4)c3)ncnc2cn1,Potency,[2],23 µM (active)
same,activity,[3],5.63%
same,"activity change, negative = inhibition",[4],6.38%
same,activity,[5],-16.7%
same,activity,[6],-3.6%
C[C@H](CN1CCCC1)C(=O)c1ccc(C(F)(F)F)cc1,Potency,[2],11.9 µM (active)
same,Potency,[1],6.68 µM (active)
Nc1c(NC/C=C\COc2cc(CN3CCCCC3)ccn2)c(=O)c1=O,Potency,[2],inactive
same,Potency,[1],inactive
same,activity,[3],-6.1%
same,"activity change, negative = inhibition",[4],2.26%
same,activity,[5],-13.9%
same,activity,[6],-8.61%
CC(=O)OCC(=O)[C@@]1(O)[C@H](OC(C)=O)C[C@H]2[C@@H]3CCC4=CC(=O)C=C[C@]4(C)[C@@]3(F)[C@@H](O)C[C@@]21C,Potency,[1],0.0596 µM (active)
